Results filed as inconclusive are left out. Activity calls are given as the source filed them. Calls follow the shape of the full dose curve.

The assay in a line: qHTS for Inhibitors of Cell Surface uPA Generation: Wild-type Protective Antigen (WT-PrAg) Counterscreen for Cherry-picked Compounds. Also: 0% is about no effect. To be noted: cells, WT protective antigen toxicity counterscreen; series mostly up to 115 µM; activity (protection): at the top concentration. Background: In qHTS, concentration-response curves come from the screen itself.
As for `CCOc1cc(N2CCOCC2)c(OCC)cc1NC(=O)c1[nH]c(C)c(C(C)=O)c1C`, the “activity (protection)” value is -1.39% (inactive).
In the case of `Cc1nn(CC(=O)OCC(=O)NC(C)c2ccccc2)c(C)c1[N+](=O)[O-]` (configuration not stated) it was -0.966% (inactive); in that of `CCC(=O)Nc1nc(-c2cc([N+](=O)[O-])cs2)cs1`, 0.561% (inactive).
In the case of `CCOc1ccc(CN2CCN(C(=O)Cc3ccccc3)CC2)cc1` it was -1.58% (inactive).
In the case of `COC(=O)CCNS(=O)(=O)c1ccc2nsnc2c1` it was -0.224% (inactive).
`CC(C)c1ccc(NC(=O)COc2ccc(S(=O)(=O)N3CCOCC3)cc2)cc1`: the “activity (protection)” value was 0.0707% (inactive).
In the case of `O=[N+]([O-])c1ccccc1C=NNC(=S)NN=Cc1ccccc1[N+](=O)[O-]`, the “activity (protection)” value is -1.76% (inactive).
As to `CC1(C)CC(CCC(=O)NC(=S)Nc2ccccc2Cl)C(=O)O1` (configuration not stated), the “activity (protection)” value was -1.58% (inactive).
In the case of `COc1ccc(C(=O)NC(=S)Nc2ccc(NC(=O)c3ccco3)cc2)cc1[N+](=O)[O-]` it was -0.262% (inactive); in that of `COc1ccc(CCNC(=O)CSc2nc(N)c3c(C)c(C)oc3n2)cc1OC`, -1.24% (inactive); in that of `O=C(c1ccc(F)c([N+](=O)[O-])c1)N1CC2CC(C1)c1cccc(=O)n1C2` (configuration not stated), -1.24% (inactive).
With `Cc1cc(COc2ccccc2)oc1C(=O)O` the figure was -0.762% (inactive); with `Cc1ccsc1/C=C(\C#N)C(=O)NC1CCS(=O)(=O)C1` (configuration not stated), -0.97% (inactive).
For `CC1CCCN(C(=O)c2ccc(-c3ccccc3Cl)o2)C1` (configuration not stated), the “activity (protection)” value is -2.52% (inactive).
`CC1CCCN(S(=O)(=O)c2cccc([N+](=O)[O-])c2)C1` (configuration not stated): the “activity (protection)” value is 0.828% (inactive).
Consider `CCCCCCCCCOC(=O)C1N2C(=O)[C@@H](NC(=O)COc3ccccc3)[C@H]2SC1(C)C` (some centres not stated), for which the “activity (protection)” value was -2.25% (inactive).
On to `COc1cc2c(cc1OC)CN(C(=O)c1ccc(-c3ccccc3)cc1)CC2`, for which the “activity (protection)” value was -2.51% (inactive).

Source of the values: PubChem BioAssay AID720518 (National Center for Advancing Translational Sciences (NCATS), 2013).
